About 83,000 compounds went through this panel and 20% of them were active in at least one assay; those are over-represented in the sample as a whole.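 In brief: 96-well plates, 48 h treatment, single concentration, percent growth endpoint.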 Calls of active or inactive are those of the source. The calls were made as follows: active = growth percent below 10; inactive = the rest.
The compounds below were run on 786-0 renal (assay: NCI-60 one-dose screen, 48 h (100 = growth as untreated, 0 = no growth, -100 = all killed)). Settings: 10 µM.
For O=C(/C=C/c1ccco1)c1nc2ccccc2n1Cc1ccc(Br)cc1, the growth was 23% (inactive). With O=C(/C=C/c1ccco1)c1nc2ccccc2n1Cc1ccc(F)cc1 the growth was 67.6% (inactive). COc1cc2cc(C(=O)N3C[C@@H](CCl)c4c3cc(OC(=O)N3CCN(C)[C@@H]5CSSC[C@@H]53)c3ccccc43)[nH]c2c(OC)c1OC was tested, and the growth was -9.47% (active). For C#CC[Se]C(=O)c1ccc2n[se]nc2c1, the growth was 63.4% (inactive). For O=C(/C=C/c1ccc(Cl)cc1Cl)c1nc2ccccc2n1Cc1ccc(F)cc1, the growth was 19.8% (inactive). O=C(/C=C/c1ccc(Cl)cc1)c1nc2ccccc2n1Cc1ccc(Br)cc1 was tested, and the growth was 38.9% (inactive). CCOP(=O)(OCC)C(NC(C)=O)C(=O)SCCN (stereo unspecified) was tested, and the growth was 103% (inactive). With COc1cc2cc(C(=O)N3C[C@@H](CCl)c4c3cc(OC(=O)N3CCN(C)[C@@H]5CSSC[C@H]53)c3ccccc43)[nH]c2c(OC)c1OC the growth was -57.9% (active). COc1ccc2cc([C@H](C)C(=O)[Se]CCC#N)ccc2c1 was tested, and the growth was -83.9% (active). In the case of CC12OOC(C)(OO1)C2CCC(=O)OCCNc1ccnc2cc(Cl)ccc12 (stereo unspecified), the growth is reported as -29.3% (active). In the case of CC(C)N=C([Se])NC(=O)c1cccs1, the growth is reported as 2.02% (active). For Cc1ccc2[nH]c(=S)n(-c3ccc(F)cc3)c(=O)c2c1, the growth was 91.4% (inactive). In the case of CCOC(=O)C1=C(Nc2ccccc2)C(=O)OC12C(=O)Nc1ccccc12 (stereo unspecified), the growth is reported as 108% (inactive). For CC12CCC3(CCC(=O)NCCCNc4ccnc5cc(Cl)ccc45)[C@@](C)(OO[C@]3(C)O1)O2, the growth was -22.7% (active). With CC[C@]12C=CCN3CC[C@@]4(c5ccc(OC)cc5N(C)[C@H]4[C@@](O)(C(=O)OC)[C@@H]1OC(=O)CCCC[P+](C1CCCCC1)(C1CCCCC1)C1CCCCC1)[C@@H]32 the growth was -36% (active). For CC(=O)Oc1ccccc1C(=O)[Se]C(=NC(C)C)NC(C)C, the growth was -95.9% (active). With COCCOCCOCCOc1ccc(-n2cc(CCCN(CCNc3ccnc4cc(Cl)ccc34)C(=O)CCC(=O)O[C@@H]3O[C@@H]4OC5(C)CC[C@H]6[C@H](C)CC[C@@H]([C@H]3C)[C@@]46OO5)nn2)cc1 the growth was 47% (inactive). C[C@H]1[C@@H](CC(=O)N[C@@H](Cc2coc3ccccc23)B(O)O)O[C@@H]2OC3(C)CC[C@H]4[C@H](C)CC[C@@H]1[C@@]24OO3 was tested, and the growth was 16.5% (inactive). With COP(=O)(CC(F)(F)C(F)(F)F)OC the growth was -3% (active). CC12OOC(C)(OO1)C2CCC(=O)NCCNc1ccnc2cc(Cl)ccc12 (stereo unspecified) was tested, and the growth was 107% (inactive). With CC[C@]12C=CCN3CC[C@@]4(c5ccc(OC)cc5N(C)[C@H]4[C@@](O)(C(=O)OC)[C@@H]1OC(=O)CCC[P+](c1ccc(C)cc1)(c1ccc(C)cc1)c1ccc(C)cc1)[C@@H]32 the growth was -88% (active). In the case of CC(C)N=C([Se])NC(=O)c1ccccc1, the growth is reported as -93.6% (active). For CC[C@]12C=CCN3CC[C@@]4(c5ccc(OC)cc5N(C)[C@H]4[C@@](O)(C(=O)OC)[C@@H]1OC(=O)CCC[P+](C1CCCCC1)(C1CCCCC1)C1CCCCC1)[C@@H]32, the growth was -16.3% (active). For CC1=C(COCCOC(=O)c2ccc(S(=O)(=O)F)cc2)C2=C(C)C3(CC3)[C@@](C)(O)C(=O)C2=C1, the growth was -3.81% (active). For CC[C@]12C=CCN3CC[C@@]4(c5ccc(OC)cc5N(C)[C@H]4[C@@](O)(C(=O)OC)[C@@H]1OC(=O)CCCC[P+](c1ccc(OC)cc1)(c1ccc(OC)cc1)c1ccc(OC)cc1)[C@@H]32, the growth was -92.9% (active). CC1=C(CCC=NNC(N)=O)C2=C(C)C3(CC3)[C@@](C)(O)C(=O)C2=C1 was tested, and the growth was -3.6% (active). CC[C@@]12CC(C(=O)OC)=C3Nc4cc5c(cc4[C@@]34CCN(C[C@H]3O[C@H]31)[C@@H]24)[C@@H]1[C@H](O5)[C@@H](O)[C@@]2(CC)CC(C(=O)OC)=C3Nc4cc(OC)ccc4[C@@]34CCN1[C@@H]24 was tested, and the growth was 22.2% (inactive). For CCOP(=O)(CC(F)(F)C(F)(F)F)OCC, the growth was 15.2% (inactive). In the case of CC1=C2C(=C[C@@](C)(COP(=O)(Oc3ccccc3)Oc3ccccc3)[C@@H]2O)C(=O)[C@@](C)(O)C12CC2, the growth is reported as -16.1% (active). In the case of CC(=O)Oc1ccccc1C(=O)NC([Se])=NC1CCCCC1, the growth is reported as -11.9% (active). With C[C@H]1[C@H](OC(=O)CCC(=O)N(CCCc2cn(-c3ccc(CN4CCOCC4)cc3)nn2)CCNc2ccnc3cc(Cl)ccc23)O[C@@H]2OC3(C)CC[C@H]4[C@H](C)CC[C@@H]1[C@@]24OO3 the growth was -65% (active).

Source: PubChem BioAssay (NCI)
